Screening results from PubChem.
Hits are enriched below; roughly 7.9% of the tested compounds scored in any of these assays.
HT1080-NT tox: kills 2HG-producing HT-1080-NT fibrosarcoma cells; HT-1080-NT fibrosarcoma viability, CellTiter-Glo ATP luminescence, 48 h; Potency, µM (series often up to 46.1 µM), inactives show at the highest dose activity, negative = less viability, usual class: cytotoxic; 360,000 compounds, 1.6% hits; AID 686970;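 also: NT is the 2HG producing partner of a matched IDH1 knockdown line; 0% = DMSO-treated cells and -100% = media-only wells without cells; nearly all actives have a fitted effect of over 55% in size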
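Read-out is CellTiter-Glo luminescence after 10 minutes at room temperature, following 48 hours' compound treatment of HT-1080-NT cells (750 cells/well, RPMI, 5% FBS, 37 degrees C).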
SW480 rerep: inducers of DNA re-replication in SW480 colon cancer cells; SW480 DNA re-replication, Hoechst DNA content imaging, 48 h; 340,000 compounds, 1.8% hits; Potency, µM (series often up to 46.1 µM), for the others: at the top dose re-replication activation, actives largely listed as activators; also: % of control where 0% means no effect; nearly all actives have a fitted effect of over 55% in size
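Hoechst fluorescence of nuclei (405 nm excitation, 500-530 nm emission) measured by plate-scanning imager after 48 hr compound exposure at 37 C; re-replication scored as increased number of nuclei with elevated intensity.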
KB-V1 cytotox: kills drug-selected multidrug resistant KB-V1 cells; Potency, µM (series often up to 46.1 µM), actives largely listed as cytotoxic; 400,000 compounds, 3.4% hits; AID 1347076; KB-V1 MDR cells viability, CellTiter-Glo, 72 h; also: % is scaled to controls: 0 for no effect and ±100 for the full control effect; nearly all actives have a fitted effect of over 60% in size
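Drug-selected KB-V1 cells, grown in DMEM lacking phenol red with 10% FBS, receive compound titrations; after three days at 37 degrees C, surviving cell ATP is quantified by CellTiter-Glo luminescence and responses normalized and curve-fitted.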
KB-3-1 tox: kills parental KB-3-1 adenocarcinoma cells. KB-3-1 viability, CellTiter-Glo ATP luminescence, 72 h. 400,000 compounds, 1.4% hits. Potency, µM (top dose mostly 46.1 µM), most hits filed as cytotoxic; also: % is scaled to controls: 0 for no effect and ±100 for the full control effect; nearly all actives have a fitted effect of over 60% in size
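KB-3-1 parental drug-naive adenocarcinoma cells in DMEM/10% FBS, incubated 72 h at 37 C with pin-transferred compounds across a concentration series. Viability by CellTiter-Glo luminescence; concentration-response curves fitted after normalization.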
MCF10A rerep: inducers of DNA re-replication in MCF 10A breast cells; 350,000 compounds, 2.9% hits; Potency, µM (doses to about 46.1 µM), without a hit: at the highest dose activity, positive = re-replication, hits mostly activators; MCF 10A DNA re-replication, Hoechst nuclear intensity, 48 h; also: % of control where 0% means no effect; nearly all actives have a fitted effect of over 50% in size
HT1080 IDH1KD tx: kills HT-1080 cells with IDH1 knockdown; HT-1080 IDH1 knockdown viability, ATP luminescence, 48 h; Potency, µM (doses to about 46.1 µM), inactives show at the top dose activity, negative = toxicity, usual class: cytotoxic; 360,000 compounds, 2% hits; AID 686971;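 also: 0% = DMSO wells and -100% = cell-free medium wells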
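Viability of IDH1-knockdown HT-1080 fibrosarcoma cells was assessed by CellTiter-Glo after 48 h at 37 °C with titrated compound; concentration-effect curves were classified by fit quality and response size.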
* hit, by the source's call; i = inactive; ? = inconclusive; · = no result shown; ! = repeats disagree; [ ] = another dose, or the depositor's remark. Calls follow the shape of the dose curve; as a rule, active = well fitted curve in the direction sought with a large enough effect; inconclusive = small, poorly fitted or top-dose-only effect, or another doubt; inactive = no such curve, though single readings can be large; an effect the other way counts as inactive or inconclusive. Potency is read from the fitted curve at half-maximal effect.

SMILES	HT1080-NT tox	SW480 rerep	KB-V1 cytotox	KB-3-1 tox	MCF10A rerep	HT1080 IDH1KD tx
CCC(=O)Nc1cc2c(cc1C(C)=O)OCCO2	24%	2%	i	i	10%	16%
COc1cc(OC)nc(Nc2nc(C(C)N)cs2)n1 (stereo not given)	16%	·	i	i	·	15%
NS(=O)(=O)c1ccc(NC(=O)COC(=O)CSc2n[nH]c(-c3ccccc3)n2)cc1	-5%	1%	i	i	1%	5%
CC1(C)Cc2c(c(N3CCOCC3)nc3sc(-c4ccc(C(=O)O)o4)c(N)c23)CO1	5%	19%	?	?	?	10%
C/C=C/C(=O)N1c2ccc(C)cc2C(C)=CC1(C)C	-2%	3%	i	i	9%	0%
O=C(CN(C(=O)CCC(=O)Nc1nccs1)c1cccc(F)c1)NCc1ccc2c(c1)OCO2	-15%	-2%	i	i	7%	3%
CCOc1cc(/C=C2\CN(CC)C/C(=C\c3ccc(O)c(OCC)c3)C2=O)ccc1O	2.6µM*	?	?	?	?	2.9µM*
Cc1ccccc1/C=C/c1nc2ccccc2c(=O)n1CCc1ccccc1	-7%	-41%	2.6µM*	i	-2%	1%
O=C(NC(=S)Nc1ccccc1N1CCCC1)c1ccc(-c2cccc([N+](=O)[O-])c2)o1	?	21µM*	16µM*	?	4%	?
Cc1cc(NC(=O)C2CCN(S(=O)(=O)c3c(C)noc3C)CC2)ccc1Br	-1%	?	i	i	21µM*	-14%
COc1ccc2c(ccn2S(=O)(=O)c2ccccc2)c1	1%	-5%	i	i	3%	-1%
COc1ccc(S(=O)(=O)NCc2ccccn2)cc1NC(=O)c1ccc(Cl)cc1	?	?	?	?	8.2µM*	?
COc1cccc2c1C1COC3C4CC(C(=O)O)C(C(C2)N13)N4C (stereo not given)	5.8µM*	?	16µM*	?	2.6µM*	7.3µM*
O=C(Nc1ccc(C(=O)N2CCCCC2)cc1)c1ccccc1Cl	4%	9%	·	·	0%	-2%
CCOC(=O)Nc1ccc2c(c1)N(C(=O)CN(CC)CC)c1ccccc1C=C2	0%	3%	?	i	12µM*	-9%
Cc1ccc2c(c1)N(CC(=O)N1CCCc3ccccc31)C(=O)CO2	-8%	6%	12µM*	i	7%	-5%
CC(C)c1ccc(C2NC(=S)NC3=C2C(=O)CCC3)cc1 (stereo not given)	-1%	-8%	?	i	-5%	-8%
Cc1ccc(C)c(Cn2nnc3c(=O)[nH]c(C(=O)NCc4ccco4)nc32)c1	14%	19%	?	i	37%	-21%
CCCCCCn1c(CN2CCN(Cc3ccccc3)CC2)nc2c1c(=O)n(C)c(=O)n2C	0%	-11%	18µM*	?	?	0%
O=C(NCc1ccc2c(c1)OCO2)c1nc(S(=O)(=O)Cc2ccccc2)ncc1Cl	16µM*	?	?	21µM*	?	16µM*
CCOc1ccc(CN2C(=O)c3ccccc3C2C(=O)NC(C)CC)cc1OC (stereo not given)	0%	1%	i	i	7%	11%
CN(Cc1cccc(Cl)c1Cl)C(=O)c1cccc(S(=O)(=O)N2CCN(Cc3ccccc3)CC2)c1	-14%	0%	i	?	14%	-12%
CC(=O)c1cccc(NC(=O)C2Cc3c(-c4ccccc4Oc4ccccc4)ccnc3O2)c1 (stereo not given)	?	·	?	i	·	?
CN(CC(=O)N1CCN(c2ccc(F)cc2)CC1)S(=O)(=O)c1ccc(F)cc1	0%	-5%	i	i	-4%	0%
COc1ccc(C(=O)OCn2nnc3ccccc3c2=O)cc1OC	-7%	3%	i	i	7%	-26%
SMILES	HT1080-NT tox	SW480 rerep	KB-V1 cytotox	KB-3-1 tox	MCF10A rerep	HT1080 IDH1KD tx
CCCc1nc(NCc2ccncc2)c2nnn(Cc3ccccc3F)c2n1	?	-7%	?	i	-2%	18µM*
Cc1ccc(NC(=O)CN2C(=O)S/C(=C/c3ccc(-c4cc(C(=O)O)ccc4C)o3)C2=O)cc1C	-1%	?	i	i	5.8µM*	7%
COc1ccc(C#Cc2c(-c3ccc(OC)cc3)oc3ccc(-c4ccc(OC)cc4)cc23)cc1	6%	-15%	i	i	3%	2%
CCCOc1cccc(-c2nnc(NC(=O)c3ccco3)s2)c1	-5%	8%	?	?	8.2µM*	0%
O=C(Nc1ccc(Nc2ccncc2)cc1)c1ccc(Nc2ccnc3ccc([N+](=O)[O-])cc23)cc1[N+](=O)[O-]	1%	24%	i	i	3%	-3%
CC(=O)Nc1ccc2c(c1)C(=O)c1ccccc1C2=O	-6%	7%	i	i	20%	-3%
Cc1c(C(N)=O)c(N)c(C(=O)c2ccccc2)n1-c1ccccc1	3%	-4%	21µM*	i	1%	9%
COc1ccc(-c2nnc(SCC(=O)c3ccc(C)o3)o2)cc1	2%	-8%	23µM*	?	-2%	-2%
O=C(NCCCN1CCOCC1)c1cc(Cl)ccc1OCc1ccccc1	-3%	-1%	i	i	2%	-5%
C/C(=N\NC(N)=O)c1ccc(Cl)cc1	-2%	?	12µM*	?	-10%	0%
CC(C)(C)CNC(=O)c1cc2c(Br)ccc(Br)c2nc1N	-18%	·	i	i	·	-10%
C/C(=N\NC(=O)c1cccc2ccccc12)c1cccnc1	-28%	0%	i	i	0%	?
